# Source: PubChem (National Center for Advancing Translational Sciences (NCATS))
# ClpP mod: qHTS Assay for Activators of ClpP | Potency, µM (highest dose often 57.5 µM), without a hit: top-dose activity change, negative = active | purified B. subtilis ClpP, FRET peptide cleavage, 20 min | actives 1.9% (n = 340,000) | ATP-dependent Clp protease proteolytic subunit (Bacillus subtilis (strain 168)), P80244; active = well fitted falling curve with a large enough effect; inconclusive = small, poorly fitted or top-dose-only effect; inactive = no such curve, though single readings can be large or run the other way; also: potency is read from the fitted curve at half-maximal effect; the source files actives as falling curves though it sought activators and does not explain the sign; nearly all actives have a fitted effect of over 65% in size
# Target sequence (P80244 whole entry, looked up): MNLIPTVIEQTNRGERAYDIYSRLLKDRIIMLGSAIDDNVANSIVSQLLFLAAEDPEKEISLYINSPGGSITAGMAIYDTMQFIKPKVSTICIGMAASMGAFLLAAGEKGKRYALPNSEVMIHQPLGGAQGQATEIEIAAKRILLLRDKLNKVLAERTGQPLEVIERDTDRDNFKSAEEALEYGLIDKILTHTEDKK
#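 FRET quenching reversal measured ClpP activation: 10 microg/mL B. subtilis ClpP at pH 8 with the FRET-FV decapeptide, read at 430 nm after 320 nm excitation. The 20-min minus 0-min signal was scaled between DMSO/no-enzyme wells and ADEP (5.8 microM final).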
# GLP1R ag: GLP-1 receptor (human) agonism; P43220; HEK293 GLP-1R CRE-luciferase, luminescence, 4-6 h; cells express a hypersensitive GLP-1R form; Potency, µM (series often up to 45.6 µM), inactives show top-dose activation, actives largely listed as activators; actives 0.007% (n = 380,000); also: potency is read from the fitted curve at half-maximal effect; % of control where 0% means no effect
# Target sequence (P43220 whole entry, looked up): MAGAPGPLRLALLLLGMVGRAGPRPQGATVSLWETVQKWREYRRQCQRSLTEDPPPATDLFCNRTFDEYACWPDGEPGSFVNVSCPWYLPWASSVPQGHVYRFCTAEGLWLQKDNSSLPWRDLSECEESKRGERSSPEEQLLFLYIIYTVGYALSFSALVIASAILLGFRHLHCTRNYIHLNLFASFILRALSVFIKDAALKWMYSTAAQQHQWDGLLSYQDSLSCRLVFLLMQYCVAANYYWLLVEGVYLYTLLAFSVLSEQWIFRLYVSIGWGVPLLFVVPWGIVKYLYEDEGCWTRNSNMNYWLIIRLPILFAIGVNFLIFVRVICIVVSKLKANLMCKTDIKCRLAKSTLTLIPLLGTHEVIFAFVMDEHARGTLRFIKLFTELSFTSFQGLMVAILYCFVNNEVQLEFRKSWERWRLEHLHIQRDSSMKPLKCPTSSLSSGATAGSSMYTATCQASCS
# DRD3 agonist: agonists of human D3 dopamine receptor; P35462; D3R DiscoveRx beta-arrestin cells, luminescence, 90 min; max activation, %; actives 0.58% (n = 410,000); AID 652048; in the data active = max activation above about 30%; also: 0% is about no effect
#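 Agonist mode: compounds and dopamine controls were applied to plated cells for 90 min at 37 degrees C after an overnight attachment at 1500 cells/well. Luminescent read-out followed 30 - 60 minutes at room temperature with DiscoveRx detection reagent.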
# GLP1R cytotox: cytotoxicity in counter-screen for GLP-1R inverse agonists. Potency, µM (top dose mostly 38.3 µM), inactives show top-dose activity change, negative = inhibition, usual class: inhibitors. actives 0.13% (n = 410,000). HEK293 cAMP-luciferase reporter cells, luminescence, 24 h. AID 624418;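 also: loss of luciferase light is scored as toxicity; potency is read from the fitted curve at half-maximal effect; % is scaled to controls: 0 for no effect and ±100 for the full control effect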
#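 Quantitative HTS format, 1536 wells, 200 cells/uL seeded. Compounds: 23 nL, 24 h, 37 °C. Detection: luciferase reagent, luminescence at 12 min RT; decreased signal taken as cytotoxic.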
# DRD3 antagonist: blocks the human D3 dopamine receptor; P35462; D3R cells, DiscoveRx beta-arrestin luminescence, antagonist mode; active compounds read low; max response, negative = inhibition, %; actives 2.5% (n = 360,000); AID 652054; in the data active = max response below about -50%; inconclusive = no clear call, values can overlap the other calls; also: % is scaled to controls: 0 for no effect and ±100 for the full control effect
#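 Cells plated overnight at 1500 cells/well, then exposed to library compounds with dopamine controls for 90 minutes at 37 degrees C. DiscoveRx reagent added for 30–60 minutes at room temperature; luminescence read, quantitative HTS format.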
# GLP1R inv ag: inverse agonists of human GLP-1 receptor; P43220; HEK293 GLP-1R CRE-luciferase, luminescence, 24 h; GLP-1R form is constitutively active; Potency, µM (highest dose often 38.3 µM), for the others: at the highest dose activity change, negative = inhibition, hits mostly inhibitors; actives 1.6% (n = 410,000); also: potency is read from the fitted curve at half-maximal effect; % is scaled to controls: 0 for no effect and ±100 for the full control effect; nearly all actives have a fitted effect of over 55% in size
#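 Assay principle: reduced luminescence from a cAMP-responsive reporter in HEK293 cells co-expressing a constitutively active GLP-1R. Conditions: 24 hr compound incubation, 37 deg C, 5% CO2.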
# Active calls of the source: *; ? = inconclusive; . = not tested or not shown; [ ] = dose if it differs, or a comment. Most compounds without a hit are left out; they make up all but 5.7% or so of the library. Unless noted, calls follow the shape of the dose curve; as a rule, active = well fitted curve in the direction sought with a large enough effect; inconclusive = small, poorly fitted or top-dose-only effect, or another doubt; inactive = no such curve, though single readings can be large; an effect the other way counts as inactive or inconclusive.
SMILES,ClpP mod,GLP1R ag,DRD3 agonist,GLP1R cytotox,DRD3 antagonist,GLP1R inv ag
Cc1cc(C)cc(NC2=C(c3ccccc3)C(=O)c3ccccc32)c1,-4%,.,5,-26%,.,?
COc1cc2c(cc1OC)CN(Cc1cccs1)CC2,-19%,2%,-12,5%,-54*,0%
O=C(CSc1nc(-c2ccccc2)c(-c2ccccc2)o1)N1CCOCC1,32µM*,13%,2,6%,-24,1%
O=[N+]([O-])c1cccnc1N1CCN(Cc2ccc3c(c2)OCO3)CC1,?,0%,18,-5%,0,-26%
COc1cccc(NC(=O)c2sc3nc(C)c(C(=O)Nc4ccc(C)cc4C)c(-c4ccc(C)o4)c3c2N)c1,-2%,.,4,5%,.,-10%
C/C=C(/C)C(=O)O[C@@H]1c2c(ccc3ccc(=O)oc23)OC(C)(C)[C@@H]1OC(=O)/C(C)=C\C,-29%,-4%,47*,-9%,3,?
CCOC(=O)C1Cc2ccccc2CN1 (stereo unspecified),-1%,1%,-17,3%,-66*,3%
CCCCOc1ccc(CNC(=O)c2cnc3sc(N4CCC(C)CC4)nn3c2=O)cc1,-5%,.,-4,-9%,.,7%
Cc1ccc2c(c1)[C@@H]1[C@H](CO2)[C@H](c2ccccc2)[C@@]2(C)C(=O)N[C@H](C)C(=O)N12,-1%,-2%,31*,4%,8,-2%
NCC1O[C@@H](OC2C(N)C[C@H](N)[C@@H](O[C@H]3OC(CO)C(O)C(N)C3O)C2O)C(N)C(O)C1O (stereo partly specified),.,-2%,.,.,.,.
CCOC(=O)c1cnc2c(ccc3ccccc32)c1Nc1ccc(N(C)C)cc1,-6%,.,6,-2%,.,-2%
Cc1ccc(OCC(=O)N(Cc2ccccc2)C(C)C)c([N+](=O)[O-])n1,3.2µM*,5%,2,-17%,6,8%
CC(C)/C=C(/C(=O)c1ccc(Cl)cc1Cl)n1cncn1,-2%,-2%,3,-24%,9,?
O=C(CSc1nnc2ccc3ccccc3n12)Nc1ccccc1Cl,-3%,.,-3,0%,.,20%
CC(=O)n1cc(N(C(=O)CCl)c2ccc(C)cc2)c2ccccc21,.,-1%,-11,?,-67*,4.5µM*
CC(C)C1=NN(C(=O)c2ccccc2)C(O)(C(C)(C)C)C1 (stereo unspecified),?,-14%,8,?,3,13µM*
CCOC(=O)c1c(-c2ccc(F)cc2)csc1NC(=O)c1c(-c2ccccc2)noc1C,20µM*,6%,-4,2%[1.53 µM],-2,?
Nc1nc(-c2ccc(Cl)cc2)c(N=Nc2ccc(S(=O)(=O)N3CCOCC3)cc2)s1,0%,0%,0,21%,-54*,23%
COc1ccc(NC(=O)CSc2nc(N)c(C#N)cc2C#N)cc1,-2%,9%,-29,0%,-27,2%
O=C(Cn1ccnc1)c1ccc(O)c(O)c1,1%,-4%,22,?,15,4%
COC(=O)COc1nsnc1N1CCOCC1,1%,4%,-1,-11%,29,-9%
CCS(=O)(=O)NCCc1cc2cc(C)c(C)cc2[nH]c1=O,-6%,4%,-6,-17%,-8,5%
COc1cccc(NC(=O)CSc2nnc3scc(-c4ccc(Cl)cc4)n23)c1,-7%,.,-8,2%,.,5%
CCOc1ccc(S(=O)(=O)N2CCCCC2)cc1NC(=O)C1CCC1,14µM*,-2%,-1,4%,-8,4%
COc1ccc(OC)c(CNC(=O)CN2N=C(c3ccc(Cl)cc3)CCC2=O)c1,1%,.,-6,-4%,.,2%
SMILES,ClpP mod,GLP1R ag,DRD3 agonist,GLP1R cytotox,DRD3 antagonist,GLP1R inv ag
O=C(Cn1nnc(-c2ccccc2)n1)N/N=C/c1cc([N+](=O)[O-])c(Cl)cc1Cl,2%,-3%,1,6%,-27,-5%
CN1CCN(c2ccccc2/C=N/NC(=O)c2cccnc2)CC1,0%,-5%,-18,3%,-50*,10%
Cc1cccc(N2CCN(C(=O)c3ccc(S(=O)(=O)N(C)c4ccccc4)cc3)CC2)c1C,2%,3%,-9,-25%,-29,1µM*
COc1ccc(Cl)cc1NC(=O)CN(C)C(=O)c1cc2c(F)cccc2s1,-3%,-4%,0,-23%,-21,?
O=C(O)c1ccccc1S(=O)(=O)NCC(O)COC1CCCCC1 (stereo unspecified),1%,-1%,21,1%,-5,13%
COc1ccc(NC(=O)N2C3CCCC2CC(NC(=O)c2ccccc2)C3)cc1 (stereo unspecified),.,13%,-6,1%,0,-16%
O=C(COc1ccccc1Cl)NCC1(N2CCOCC2)CCCCC1,0%,.,2,-7%,.,?
CN1CCN(CCC(=O)Nc2ccc3c(c2)OCO3)CC1,0%,-1%,1,-8%,10,0%
CC(C)(C)OC(=O)NC1CC2CCCC(C1)N2Cc1ccccc1 (stereo unspecified),1%,6%,-21,-5%,-85*,-11%
C[C@H](CO)N1C[C@H](C)[C@@H](CN(C)S(C)(=O)=O)Oc2ccc(NC(=O)C3CCCCC3)cc2C1=O,-3%,-1%,52*,11%,20,1%
Cc1nnc(C(C)C)n1C1C[C@H]2CC[C@@H](C1)N2CC[C@H](NC(=O)C1CCC(F)(F)CC1)c1ccccc1 (stereo partly specified),.,-2%,-12,.,.,.
CCc1ccccc1NC(=O)c1ccc2c(c1)N(Cc1cc(C)ccc1C)C(=O)c1ccccc1S2(=O)=O,3%,5%,-2,-1%,.,-1%
O=C(CCN1CCc2ccccc2C1)Nc1cccc(F)c1,-1%,-2%,-10,-7%,-66*,-29%
CCCCN(CC)S(=O)(=O)c1ccc(C(=O)Nc2nnc(COC)o2)cc1,1%,-9%,6,-11%,-65*,-21%
Cc1nn2cc(-c3ccc(OC(C)C)cc3)nc2s1,2%,.,-3,1%,.,?
COc1ccccc1CN(C)CC(=O)NC(=O)NC1CCCCC1,-1%,14%,-4,6%,3,4.5µM*
